Compound activity from PubChem.
JMJD2A Tudor inh: inhibitors of human JMJD2A Tudor domain; O75164; AlphaScreen JMJD2A-Tudor / H3K4me3 peptide binding; Potency, µM (series often up to 114 µM), for the others: at the top dose activity change, negative = inhibition, actives largely listed as inhibitors; 390,000 tested, 4.4% active; note: % is set by controls: 0 for no effect and ±100 for the full control effect; nearly all actives have a fitted effect of over 50% in size
Sfp PPTase inh: Sfp phosphopantetheinyl transferase inhibition. Potency, µM, for the others: largest response in the series, negative = inhibition, actives largely listed as inhibitors. AID 1490. Biochemical Sfp PPTase activity, qHTS. 310,000 tested, 3.5% active. Q9F4F7;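 note: the enzyme is Sfp with the accession as filed and its product quenches rhodamine fluorescence; 0% = enzyme reaction without inhibitor and -100% = no enzyme wells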
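Fluorescence-quenching assay: 15 nM Sfp-PPTase preincubated 15 min at room temperature with compound, then 5 uM rhodamine-CoA and 12.5 uM BHQ-2-labelled YbbR peptide added. Fluorescence (ex 525/em 598 nm) read at start and after 30 min; difference gives rate.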
G9a block: G9a (human) methyltransferase inhibition. 350,000 tested, 8.8% active. G9a H3K9 monomethylation, AlphaScreen, 2 h. Potency, µM (titrated, usually from 102 µM), for the others: at the top dose activity, negative = inhibition, most hits filed as inhibitors. Q96KQ7; note: % is set by controls: 0 for no effect and ±100 for the full control effect; nearly all actives have a fitted effect of over 75% in size
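Step 1: enzyme (final 20 nM) with compound, 15 min RT. Step 2: substrate peptide 500 nM and SAM 20 uM, 2 h RT. Step 3: anti-H3K9me1 antibody and AlphaScreen beads, 10 min, then plate read.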
PLK1 PBD block: PLK1 (human) polo-box domain binding inhibition | Plk1 PBD binding of FITC phosphopeptide, fluorescence polarization | Potency, µM, without a hit: max response, negative = inhibition, hits mostly inhibitors | 360,000 tested, 2.8% active; note: series mostly up to about 57 µM; % is set by controls: 0 for no effect and ±100 for the full control effect; nearly all actives have a fitted effect of over 65% in size
BAZ2B inh: inhibitors of human BAZ2B bromodomain; AlphaScreen BAZ2B-H3K14Ac peptide displacement; Potency, µM (doses to about 114 µM), without a hit: top-dose activity change, negative = inhibition, actives largely listed as inhibitors; 360,000 tested, 4.4% active; AID 504333; note: % is set by controls: 0 for no effect and ±100 for the full control effect; nearly all actives have a fitted effect of over 60% in size
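Multi-concentration screen (max 110 uM) measuring displacement of acetylated histone H3 peptide from BAZ2B by AlphaScreen, using 50 nM protein, 50 nM peptide and 10 ug/mL streptavidin donor plus Ni-chelate acceptor beads.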
HP1b chromo inh: inhibitors of HP1-beta chromodomain binding to methylated histone tails; Potency, µM (titrated, usually from 114 µM), without a hit: at the highest dose activity change, negative = inhibition, hits mostly inhibitors; AlphaScreen HP1-beta / biotin-H3K9me3 peptide binding; P83916; AID 540317; 390,000 tested, 0.56% active; note: nearly all actives have a fitted effect of over 70% in size
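HP1-beta protein (50 nM final) preincubated 30 min at room temperature with biotinylated H3(1-18)K9me3 peptide (50 nM) in PBS pH 7.4, 0.01% Tween-20, then compound added for 30 min. AlphaScreen streptavidin donor/nickel chelate acceptor beads (10 ug/mL final), 30 min dark, luminescence read.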
* marks the source's active call; other numbers are inactive results; ? = inconclusive; . = no result shown; [ ] = dose if it differs, or a comment. Rows were chosen to be rich in hits. Some 12% of all compounds tested hit in one or more screens of this group. Calls come from the whole dose curve; as a rule, active = well fitted curve in the direction sought with a large enough effect; inconclusive = small, poorly fitted or top-dose-only effect, or another doubt; inactive = no such curve, though single readings can be large; an effect the other way counts as inactive or inconclusive. Potency is the fitted concentration of half-maximal effect.

SMILES	JMJD2A Tudor inh	Sfp PPTase inh	G9a block	PLK1 PBD block	BAZ2B inh	HP1b chromo inh
COc1cc(/C=N/Nc2ccc3ccccc3c2)ccc1OC(=O)c1ccco1	-15%	-11%	7.9µM*	?	-35%	17%
CCOC(=O)c1c(N)sc2c1CCS(=O)(=O)C2	?	56µM*	8.9µM*	27µM*	-4%	?
CCN(CC)c1ccc(NC(=O)c2ccccc2F)cc1S(=O)(=O)Nc1ccccc1OC	?	14µM*	6.3µM*	11µM*	-14%	?
CC(C)=NNC1=NC(C)(C)Cc2ccccc21	-6%	5%	.	1%	-15%	25%
O=C(O)CNc1nc(-c2ccccc2)nc2c1oc1ccccc12	-3%[11.4 µM]	29%	-35%	-10%	0%	27%
O=C(CC1C(=O)NCCN1CC(c1ccccc1)c1ccccc1)NC1CC1 (centres undefined)	3%	-2%	45µM*	-11%	-10%	41%
CC(OC(=O)c1cccs1)C(=O)NCc1ccco1 (centres undefined)	-6%	11%	-10%[59 µM]	2%	14%	37%
COc1ccc(-c2c[n+]3c4n2CCCCC4=C(c2ccc(Br)cc2)C3)cc1	56µM*	45µM*	8.9µM*	-8%	40µM*	-13%
CC(C)C[C@H](NC(=O)[C@H](CC(C)C)NC(=O)[C@@H](Cc1c[nH]c2ccccc12)NC(=O)[C@H](Cc1ccccc1)NC(=O)[C@@H](Cc1c[nH]c2ccccc12)NC(=O)[C@H](CCC(N)=O)NC(=O)[C@H](CCC(N)=O)NC(=O)[C@@H]1CCCN1C(=O)[C@H](CCCCN)NC(=O)[C@@H]1CCCN1C(=O)[C@@H](CCCNC(=N)N)NC(=O)[C@@H]1CCCN1C(=O)CNC(=O)[C@H](CC(C)C)NC(=O)[C@H](CC(C)C)NC(=O)[C@H](Cc1ccc(O)cc1)NC(=O)CNC(=O)[C@H](C)NC(=O)[C@H](CO)NC(=O)[C@H](CC(N)=O)NC(=O)[C@H](CC(C)C)NC(=O)[C@@H](NC(=O)[C@H](Cc1c[nH]c2ccccc12)NC(=O)CN)[C@@H](C)O)C(N)=O	.	-27%	.	.	.	.
CCC(Sc1nnc2c(n1)[nH]c1ccccc12)C(=O)Nc1ccccc1OC (centres undefined)	-21%	.	-12%[59 µM]	.	-28%	-1%
CCOC(=O)C(C)Sc1nc2c(c(-c3cccs3)c1C#N)CCC2 (centres undefined)	122%	50µM*	64%[59 µM]	0%	61%	182%
COc1cc(OC)c(C(=O)OCC(=O)NC23CC4CC(CC(C4)C2)C3)cc1OC	-4%	.	.	1%	.	37%
O=C(COc1ccc([N+](=O)[O-])cc1)Nc1ccccc1N1CCCC1	?	11%	6%	-10%	-15%	12%
Clc1ccc(C=NN2CCCCCC2)cc1	35µM*	.	.	-4%	.	-33%
Cc1cccc(NC(=O)CSc2nnc(CNC(=O)c3c(F)cccc3Cl)o2)c1C	1%	.	0%[59 µM]	.	2%	47%
CCO[C@H](c1cc(OC)cc([N+](=O)[O-])c1OC)[C@H](C)/C=C\CC(=O)OC	.	6%	.	.	.	.
CC1(C)C(/C=C/C=C/C=C/C=C2\N(CCCCS(=O)(=O)O)c3ccc4ccccc4c3C2(C)C)=[N+](CCCCS(=O)(=O)[O-])c2ccc3ccccc3c21	6.3µM*	50µM*	?	?	.	?
C=CC[C@@H]1C=C[C@H](Oc2ccc(C)cc2)[C@H](COC(=O)NCc2cccc3ccccc23)O1	.	5%	.	.	.	.
O=C(Nc1ncn[nH]1)c1c(Cl)ccc(Cl)c1Cl	-2%	15%	24%[59 µM]	-2%	31%	31%
COc1cccc(CN(C)Cc2c(O)ccc3ccccc23)c1	-6%	-3%	8.9µM*	17µM*	3%	5%
CC(CNC(=O)c1nnc(Cc2ccc(F)cc2)o1)c1ccccc1 (centres undefined)	-4%	.	-19%[59 µM]	.	-34%	4%
N#CCCCc1cn(-c2nc3ccccc3s2)nn1	.	.	.	4%	.	.
O=C(NCCc1ccccc1)c1noc2c1CCc1ccccc1-2	-17%	0%	.	0%	-30%	30%
Cc1ccc(CN2C(=O)C(C)Nc3ncnc(N4CCN(c5ccccn5)CC4)c32)cc1 (centres undefined)	79µM*	.	-3%[2.33 µM]	5%	?	10%
COc1ccc(OC2C(O)COC2/C=C/c2ccccc2)cc1 (centres undefined)	.	6%	.	.	.	.
SMILES	JMJD2A Tudor inh	Sfp PPTase inh	G9a block	PLK1 PBD block	BAZ2B inh	HP1b chromo inh
CCOC(=O)c1ccc(NC(=O)c2oc(=O)c3ccccc3c2-c2ccccc2)cc1	-27%	.	1%[59 µM]	.	-4%	13%
COC(=O)C1=C(C)NC(=O)/C1=C\c1cc(C)n(-c2cc(C)cc(C)c2)c1C	56µM*	-12%	-15%[12.7 µM]	-8%	45µM*	-60%
COc1cccc(NC(=O)CN(C)C(=O)/C=C/c2cn(Cc3ccccc3)nc2-c2cccnc2)c1	-18%	.	-32%	5%	-37%	16%
COc1ccc2c(c1)C1C=CCC1C(c1cc3c(cc1Br)OCO3)N2 (centres undefined)	22µM*	-21%	40µM*	-7%	35µM*	-44%
CC(Oc1ccc(Br)cc1)C(=O)Nc1ccc(S(=O)(=O)N(C)C2CCN(C)CC2)cc1 (centres undefined)	-19%	.	35µM*	2%	6%	5%
Nc1nnnn1/N=C/c1ccc(F)cc1	-13%	-1%	32%	-2%	-5%	44%
CSC1=NC(=O)/C(=C\c2cccc3ccccc23)S1	?	-13%	-23%	-27%	40µM*	-17%
Cc1nc2c(-c3ccc(F)cc3)c(C)nn2c(C)c1CCC(=O)NCc1ccc(Cl)cc1	-7%	.	-2%[59 µM]	.	-10%	31%
Cc1c(/C=N/NC(N)=O)c2ccccn2c1C(=O)c1ccncc1	?	1%	45µM*	-1%	-37%	4%
COc1cccc(C2c3[nH]c4ccccc4c3CCN2Cc2cnn(C)c2)c1 (centres undefined)	?	-3%	.	-6%	?	-12%
C/C(=N/NC(=O)CSc1nc2ccccc2s1)c1ccncc1	?	6%	.	-19%	-2%	25%
N#CCCn1cc(CNCc2cccnc2)c(-c2ccccc2)n1	8.9µM*	.	.	.	.	?
O=C(COc1ccccc1Cl)N1CCNC1=O	-1%	.	-43%	5%	8%	34%
Cc1ccccc1OCC(O)CN1CCN(CC(O)COc2ccccc2C)C(C)C1 (centres undefined)	2µM*	?	18%[2.33 µM]	1%	22µM*	?
Nc1nc(CSC(=S)N2CCN(c3ccccc3)CC2)nc(Nc2ccc(F)cc2)n1	56µM*	11%	?	-15%	?	?
Brc1cccc(Nc2nc(-c3cccnc3)cs2)c1	-12%	-6%	.	-9%	-1%	38%
O=C(Nc1c(F)cc(F)cc1Br)c1ccco1	-8%	50µM*	?	1%	-8%	18%
